Test systems include DU-145 prostate; MALME-3M melanoma; MDA-MB-231 breast; RXF 393 renal; SF-268 CNS; SF-295 CNS; SF-539 CNS; UACC-257 melanoma; M14 melanoma.
Experiment in all cases: NCI-60 one-dose screen, 48 h (100 = growth as untreated, 0 = no growth, -100 = all killed)
Common to all, as to settings: 10 µM

The panel holds about 83,000 compounds, 20% with a hit somewhere; the sample as a whole holds those more often.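 Results are percent growth after 48 hours of single-concentration exposure. 100 means growth as in untreated cells, lower positive values show inhibition; negative values down to -100 show cell death.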 A number with no mark means an inactive call. The source made the active and inactive calls. The calls were made as follows: active = growth percent below 10; inactive = the rest.

Turning to `Cc1cc(C)nc(SCC(=O)Nc2ccc(S(N)(=O)=O)cc2)n1`, the growth in the assay on DU-145 prostate is 114%; with MALME-3M melanoma it was 99.1%; in the assay with MDA-MB-231 breast, 103%; in the assay on RXF 393 renal, 96%; with SF-268 CNS, 125%; in the assay with SF-295 CNS it was 99.8%. Also, the growth was 94.8% in the assay on SF-539 CNS, 107% in the assay with UACC-257 melanoma and 114% with M14 melanoma.

Turning to `CC1(C)CC[C@]2(C(=O)N3CCOCC3)CC[C@]3(C)C(=CC[C@@H]4[C@@]5(C)CC[C@H](NCO)C(C)(C)[C@@H]5CC[C@]43C)[C@H]2C1`, the growth in the assay on DU-145 prostate is -89.4% (active); in the assay on MALME-3M melanoma it was -96.6% (active); in the assay on MDA-MB-231 breast, -97.6% (active); in the assay with RXF 393 renal it was -95% (active); with SF-268 CNS, -76.5% (active); with SF-295 CNS, -87.2% (active). For the same molecule, the growth is -96.8% (active) in the assay with SF-539 CNS, -93.9% (active) in the assay on UACC-257 melanoma and -84.6% (active) in the assay on M14 melanoma.

For `Cc1ccc(NC(=O)NCn2c(=O)[nH]c3ccccc3c2=O)cc1`, the growth in the assay with DU-145 prostate is 89%; in the assay on MALME-3M melanoma it was 79.3%; in the assay with MDA-MB-231 breast, 40.7%; with RXF 393 renal, 30.3%; in the assay on SF-268 CNS, 64.3%; with SF-295 CNS, 95%. Also, the growth is 58.2% in the assay on SF-539 CNS, 94.5% in the assay on UACC-257 melanoma and 79.2% in the assay with M14 melanoma.

With `CC[C@@]1(O)C(=O)OCc2c1cc1n(c2=O)Cc2c-1nc1cc(F)c(C)c3c1c2[C@@H](N)CC3`, the growth with DU-145 prostate is 6.82% (active); in the assay with MALME-3M melanoma, -55.8% (active); with MDA-MB-231 breast, 10.8%; with RXF 393 renal, -77.2% (active); with SF-268 CNS, 6.53% (active); in the assay with SF-295 CNS it was -0.789% (active). Besides, the growth with SF-539 CNS is -74.9% (active); in the assay on UACC-257 melanoma, -59.6% (active); in the assay on M14 melanoma, -20.8% (active).

`COc1ccc(-c2nc(S(=O)(=O)c3ccc(C)cc3)c(S(C)(=O)=O)o2)cc1`: the growth was -99.1% (active) in the assay with DU-145 prostate; -95.5% (active) in the assay on MALME-3M melanoma; -92.4% (active) in the assay on MDA-MB-231 breast; -95.1% (active) with RXF 393 renal; -37% (active) in the assay on SF-268 CNS; 78.4% with SF-295 CNS. The growth in the assay with SF-539 CNS is -100% (active); in the assay on UACC-257 melanoma, -84.6% (active); in the assay with M14 melanoma, -31.9% (active).

With `O=C(CS(=O)(=O)c1oc(-c2ccc(Cl)cc2)nc1S(=O)(=O)c1ccc(Cl)cc1)N1CCOCC1`, the growth in the assay on DU-145 prostate was 32.3%; with MALME-3M melanoma, -71.3% (active); in the assay with MDA-MB-231 breast it was -1.43% (active); in the assay on RXF 393 renal, -76.1% (active); with SF-268 CNS, 84.6%; in the assay with SF-295 CNS, 85%. Also, the growth was 21.5% in the assay on SF-539 CNS, 73.9% with UACC-257 melanoma and 24.4% in the assay on M14 melanoma.

With `CC(C)NC(=O)c1cc(-c2ccc(NC(=O)Nc3ccc(N4CCN(C)CC4)c(C(F)(F)F)c3)cc2)nc2cccnc12`, the growth with DU-145 prostate is -88.7% (active); in the assay on MALME-3M melanoma it was -96.3% (active); in the assay on MDA-MB-231 breast it was -91.6% (active); in the assay on RXF 393 renal it was -89.8% (active); in the assay with SF-268 CNS it was -42.9% (active); in the assay on SF-295 CNS, -96.5% (active). The growth is -100% (active) in the assay with SF-539 CNS, -88.6% (active) with UACC-257 melanoma and -86.6% (active) with M14 melanoma.

`CC1(C)CC[C@]23CC[C@]4(C)[C@H](CC[C@@H]5[C@@]6(C)CC[C@H](N)C(C)(C)[C@@H]6CC[C@]54C)[C@H]2[C@H]1OC3=O`: the growth in the assay on DU-145 prostate is -79.8% (active); with MALME-3M melanoma it was -95.9% (active); with MDA-MB-231 breast, -96.3% (active); in the assay on RXF 393 renal, -95.6% (active); with SF-268 CNS, -38.6% (active); in the assay with SF-295 CNS it was -94.5% (active). Besides, the growth is -99.3% (active) in the assay on SF-539 CNS, -90.8% (active) in the assay with UACC-257 melanoma and -77.6% (active) with M14 melanoma.

Consider `N[C@@H](CSSC[C@H](N)C(=O)Nc1ccc(OCC2CCCC2)cc1)C(=O)Nc1ccc(OCC2CCCC2)cc1`, for which the growth in the assay on DU-145 prostate is -88.4% (active); with MALME-3M melanoma it was -63.7% (active); with MDA-MB-231 breast, -97.4% (active); with RXF 393 renal it was -94.1% (active); with SF-268 CNS, -73.1% (active); with SF-295 CNS, -90.4% (active). In addition, the growth in the assay on SF-539 CNS is -99.7% (active); in the assay with UACC-257 melanoma it was -96.1% (active); in the assay with M14 melanoma, -74.5% (active).

With `CC1(C)CC[C@]2(C(=O)NCCCNCCCCNCCCN)CC[C@]3(C)C(=CC[C@@H]4[C@@]5(C)Cc6c([nH]c7ccccc67)C(C)(C)[C@@H]5CC[C@]43C)[C@H]2C1`, the growth in the assay with DU-145 prostate is 96.3%; with MALME-3M melanoma, 85.3%; in the assay on MDA-MB-231 breast it was -7.91% (active); in the assay with RXF 393 renal it was 78.1%; in the assay on SF-268 CNS, 113%; in the assay with SF-295 CNS it was 98.5%. For the same molecule, the growth with SF-539 CNS is 90.7%; in the assay with UACC-257 melanoma, 95.9%; in the assay with M14 melanoma, 59.7%.

As for `O=C(Nc1ccc(OCC(=O)c2ccccc2)cc1)Nc1ccc(Cl)c(C(F)(F)F)c1`, the growth was 49.2% in the assay on DU-145 prostate; 10.4% in the assay on MALME-3M melanoma; 16.8% with MDA-MB-231 breast; -36.7% (active) in the assay with RXF 393 renal; 18.9% with SF-268 CNS; 13.2% in the assay on SF-295 CNS. In addition, the growth in the assay with SF-539 CNS is 12.1%; in the assay on UACC-257 melanoma it was 7.84% (active); in the assay with M14 melanoma, 17.5%.

Consider `O=S(=O)(c1ccc(Cl)cc1)c1nc(-c2ccccc2)oc1S(=O)(=O)c1ccc(Cl)cc1`, for which the growth in the assay on DU-145 prostate was 97.2%; in the assay on MALME-3M melanoma, 91.8%; in the assay with MDA-MB-231 breast, 76.9%; with RXF 393 renal it was 7.97% (active); in the assay on SF-268 CNS, 97.7%; with SF-295 CNS, 92.9%. Moreover, the results for the growth in the assay on SF-539 CNS, in the assay with UACC-257 melanoma and with M14 melanoma were 84.8%, 85.5% and 90.8%, respectively.

On to `CN1CCN(c2ccc(Nc3nc(N4CCN(S(=O)(=O)c5ccc(Cl)cc5)CC4)c4sccc4n3)cc2)CC1`, for which the growth in the assay on DU-145 prostate is -60.8% (active); in the assay on MALME-3M melanoma, -97.6% (active); in the assay on MDA-MB-231 breast it was -86.3% (active); in the assay with RXF 393 renal it was -95.7% (active); with SF-268 CNS, 52.9%; in the assay on SF-295 CNS, -78% (active). In addition, the growth in the assay with SF-539 CNS was -100% (active); with UACC-257 melanoma it was -87.1% (active); in the assay with M14 melanoma, -60.6% (active).

Take `O=C(Nc1ccc(OCc2ccccc2)cc1)Nc1ccc(Cl)c(C(F)(F)F)c1`: the growth was 13% with DU-145 prostate; -30.8% (active) in the assay on MALME-3M melanoma; -20% (active) with MDA-MB-231 breast; -3.2% (active) in the assay with RXF 393 renal; 14.9% in the assay with SF-268 CNS; -26.5% (active) in the assay with SF-295 CNS. Further, the values for the growth in the assay on SF-539 CNS, in the assay on UACC-257 melanoma and in the assay on M14 melanoma were -46.9% (active), -20.7% (active) and 19.3%, respectively.

For the molecule `CC1(C)CC[C@]2(C(=O)O)CC[C@]3(C)C(=CC[C@@H]4[C@@]5(C)C/C(=C/c6ccncc6)[C@H](O)C(C)(C)[C@@H]5CC[C@]43C)[C@@H]2C1`, the growth in the assay on DU-145 prostate is 57.9%; in the assay with MALME-3M melanoma, 73.1%; with MDA-MB-231 breast it was 34.1%; in the assay with RXF 393 renal it was 24.2%; with SF-268 CNS, 46.9%; with SF-295 CNS, 20.1%. Moreover, the growth with SF-539 CNS is 27.8%; with UACC-257 melanoma, 64.3%; in the assay on M14 melanoma, 61.6%.

As to `C=C(C)[C@@H]1CC[C@]2(C)[C@H](CC=C3[C@@H]4CC(C)(C)CC[C@]4(C(=O)N4CCOCC4)CC[C@]32C)[C@@]1(C)CCCN`, the growth in the assay with DU-145 prostate was -93.1% (active); in the assay with MALME-3M melanoma it was -93.8% (active); with MDA-MB-231 breast, -91.4% (active); in the assay on RXF 393 renal, -90.9% (active); in the assay with SF-268 CNS, -76% (active); with SF-295 CNS, -87.4% (active). Also, the growth in the assay on SF-539 CNS was -98.6% (active); in the assay on UACC-257 melanoma it was -92.4% (active); in the assay with M14 melanoma, -80% (active).

Take `Cc1ccc(C(C)C)cc1NC(=O)c1ccccc1O`: the growth in the assay with DU-145 prostate was 63.3%; in the assay with MALME-3M melanoma it was 9.96% (active); in the assay on MDA-MB-231 breast, 65.1%; in the assay on RXF 393 renal it was 57.3%; in the assay with SF-268 CNS, 55.2%; in the assay with SF-295 CNS, 61.8%. Further, the growth in the assay with SF-539 CNS is 49.5%; in the assay with UACC-257 melanoma it was 29%; with M14 melanoma, 43.2%.

For the molecule `CCOC(=O)C1=C(N)N(c2ccc(Cl)cc2)C2=C(C(=O)CC(C)(C)C2)C1c1ccc(N2CCOCC2)cc1` (stereo not given), the growth in the assay with DU-145 prostate was 99%; in the assay with MALME-3M melanoma, 93.9%; with MDA-MB-231 breast it was 87.3%; with RXF 393 renal it was 98.6%; in the assay on SF-268 CNS it was 89.7%; with SF-295 CNS, 89.3%. For the same molecule, the growth was 100% in the assay with SF-539 CNS, 106% with UACC-257 melanoma and 103% in the assay with M14 melanoma.

`CC(=C(c1ccc(OCCN2CCCCC2)cc1)c1ccc(OCCN2CCCCC2)cc1)c1ccccc1`: the growth in the assay with DU-145 prostate was 62.5%; with MALME-3M melanoma, -99.9% (active); in the assay with MDA-MB-231 breast, 4.97% (active); in the assay on RXF 393 renal, -66.2% (active); in the assay with SF-268 CNS, 34.5%; with SF-295 CNS it was -57.2% (active). Moreover, the growth with SF-539 CNS was -93.3% (active); in the assay on UACC-257 melanoma, -78.9% (active); in the assay with M14 melanoma, -47.2% (active).

As to `C=C[C@H]1[C@H](O[C@@H]2OC(CO)[C@@H](O)[C@H](O)C2OC(=O)c2c(O)cc(O)cc2-c2cccc(O)c2)OC=C2C(=O)OCC[C@H]21` (stereo not given in full), the growth with DU-145 prostate is 105%; in the assay with MALME-3M melanoma it was 92.6%; in the assay with MDA-MB-231 breast, 96.1%; with RXF 393 renal, 104%; in the assay with SF-268 CNS it was 101%; with SF-295 CNS it was 96.2%. Besides, the growth with SF-539 CNS was 104%; in the assay on UACC-257 melanoma, 90.8%; in the assay on M14 melanoma it was 101%.

The record behind these values is PubChem BioAssay (NCI).
